Growth inhibition data for 21 compounds are collected here from PubChem BioAssay (NCI).

Experiment [1] can be described thus: NCI Yeast Anticancer Drug Screen. Data for the rad50 strain (AID 155).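 Further: 0% = growth of vehicle-only cultures of the same strain.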 The settings on record: S. cerevisiae rad50 strain growth inhibition; at 50.0 µM; active compounds read high. The essentials:
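Growth of the mutant yeast was measured after compound exposure and referenced to vehicle-treated cultures.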

A short description of experiment [2]: NCI Yeast Anticancer Drug Screen. Data for the mec2-1 strain (AID 157). The settings on record: S. cerevisiae mec2-1 strain, at 50.0 µM, active compounds read high. The essentials:
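Mutant yeast (mec2-1) grown with compound; growth inhibition relative to vehicle control reported.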

Experiment [3] is described as follows: NCI Yeast Anticancer Drug Screen. Data for the sgs1 mgt1 strain (AID 161).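 Further: 0% = growth of cultures given vehicle only.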 The settings on record: S. cerevisiae sgs1 mgt1 strain, at 50.0 µM, active compounds read high. A digest of the protocol:
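This yeast growth screen uses a strain with defined DNA-repair lesions; compound-treated growth is compared with vehicle-treated growth.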

A short description of experiment [4]: NCI Yeast Anticancer Drug Screen. Data for the cln2 rad14 strain (AID 165).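 Further: 0% = growth equal to vehicle treated cultures.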 The settings on record: S. cerevisiae cln2 rad14 strain, at 50.0 µM, active compounds read high. The essentials: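 Readout is yeast growth inhibition versus vehicle-treated controls, using a strain with cln2 and rad14 alterations exposed to compound.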
The nature of experiment [5]: NCI Yeast Anticancer Drug Screen. Data for the bub3 strain (AID 167). The settings on record: S. cerevisiae bub3 mutant strain, at 50.0 µM, active compounds read high. The essentials: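 Whole-cell yeast assay. The mutant strain was incubated with compounds, and growth inhibition was determined by comparison with vehicle-treated cells.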
A short description of experiment [6]: NCI Yeast Anticancer Drug Screen. Data for the mlh1 rad18 strain (AID 175). The settings on record: S. cerevisiae mlh1 rad18 strain growth inhibition; at 50.0 µM; active compounds read high. The essentials:
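Genetically defined yeast (DNA repair-deficient) exposed to compounds; growth inhibition determined relative to vehicle.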

SMILES strings stand for the structures. The panel holds about 79,000 compounds, 15% with a hit somewhere; the sample as a whole holds those more often. Unmarked numbers belong to inactive results. The source made the active and inactive calls. No stated cut-off is given here; in the data, active means growth inhibition above about 70%; inactive means the rest. Where a SMILES comes first, the peptide text is derived from it. The star is where a group is joined. Cbz = O=C(OCc1ccccc1)*; Bn = c1ccc(C*)cc1

Consider `Cc1ccc(-n2[nH]nc(C#N)c2=O)cc1`, for which the growth inhibition is -6.75% in experiment [1]; -20.6% in experiment [2]; -23.9% in experiment [3]; -1.25% in experiment [4]; -27.1% in experiment [5]; 5.65% in experiment [6].

Consider `CN1C(=O)NC(=O)C1(C)C=O` (stereo unspecified), for which the growth inhibition in experiment [1] is 2.8%; in experiment [2] it was 0.9%; in experiment [3], -2.7%; in experiment [4], 5.95%; in experiment [5], 10.9%; in experiment [6] it was -12.1%.

As to `O=C(NNc1ccccc1)C1C2CC3OC(=O)C1C3C2` (stereo unspecified), the growth inhibition in experiment [1] was 54%; in experiment [2] it was 82.1% (active); in experiment [3], 77.6% (active); in experiment [4], 52.4%; in experiment [5], 79.8% (active); in experiment [6], 68.5%.

For the compound `COc1ccc(C(C#N)C(=O)C(=O)Nc2ccc(C)cc2C)cc1OC` (stereo unspecified), the growth inhibition in experiment [1] is -30.6%; in experiment [2], 19.6%; in experiment [3] it was 42%; in experiment [4], -22.9%; in experiment [5], 48.2%; in experiment [6], 28.8%.

Consider `CC(C)C(NC(=O)C(CSCc1ccccc1)NC(=O)OCc1ccccc1)C(N)=O` (stereo unspecified) (Cbz-Cys(Bn)-Val-NH2; configuration not given here), for which the growth inhibition in experiment [1] is 8.8%; in experiment [2], 16.1%; in experiment [3] it was 1.6%; in experiment [4] it was -3.65%; in experiment [5] it was -0.9%; in experiment [6], 30.6%.

Regarding `COc1cccc(Cc2c3cc(OC)ccc3cc[n+]2C)c1`, the growth inhibition in experiment [1] is 33.3%; in experiment [2], 10.8%; in experiment [3], 34.2%; in experiment [4], 27.7%; in experiment [5], 59%; in experiment [6], 52.7%.

Consider `Nc1nnnn1CCc1ccccc1`, for which the growth inhibition in experiment [1] was 7.75%; in experiment [2], 6.3%; in experiment [3] it was -4%; in experiment [4], -10.8%; in experiment [5], 4.4%; in experiment [6], 9.75%.

Take `CNC(=O)NCCc1c[nH]c2ccccc12`: the growth inhibition in experiment [1] was -35.9%; in experiment [2], -19.9%; in experiment [3], -49.1%; in experiment [4], -24.1%; in experiment [5] it was -26.7%; in experiment [6], -40.9%.

For `COC(=O)C12c3ccccc3C3C(c4ccccc41)C32` (stereo unspecified), the growth inhibition in experiment [1] was 11.9%; in experiment [2], 13.5%; in experiment [3], 22.8%; in experiment [4], 17.6%; in experiment [5] it was 2.2%; in experiment [6] it was 20.6%.

For `CCCCCCCCCCCCCCCCCC(=O)OCC(CO)OC(=O)CCCCCCCCCCCCCCCCC` (stereo unspecified), the growth inhibition was 4.45% in experiment [1]; -9.65% in experiment [2]; 7.3% in experiment [3]; 6.95% in experiment [4]; 34.1% in experiment [5]; 29.7% in experiment [6].

For `CC(=O)OCC1OC(Oc2cccc(C=C(C(C)=O)C(C)=O)c2)C(OC(C)=O)C(OC(C)=O)C1OC(C)=O` (stereo unspecified), the growth inhibition was 9.25% in experiment [1]; 3.25% in experiment [2]; 6.65% in experiment [3]; 5.3% in experiment [4]; 0.65% in experiment [5]; 30.7% in experiment [6].

As to `Cc1cc(=O)c2cc(-c3ccccc3)ccc2[nH]1`, the growth inhibition is -1% in experiment [1]; 4.4% in experiment [2]; -13.4% in experiment [3]; 0.05% in experiment [4]; -1.5% in experiment [5]; 2% in experiment [6].

Regarding `CC(c1ccccc1)n1cnc2c(N(CCO)CCO)ncnc21` (stereo unspecified), the growth inhibition in experiment [1] is 2.5%; in experiment [2] it was -1.6%; in experiment [3], 9.45%; in experiment [4], -4.05%; in experiment [5], 9.85%; in experiment [6], 11.7%.

Turning to `N=C(N)n1ncc2c1CCCC2=O`, the growth inhibition in experiment [1] is -17.4%; in experiment [2], 19.9%; in experiment [3] it was -6.1%; in experiment [4] it was -20.2%; in experiment [5], 6.1%; in experiment [6] it was 1.75%.

Regarding `CC(C)N(C=C(C#N)C#N)C(C)C`, the growth inhibition was 15.5% in experiment [1]; 7.5% in experiment [2]; -0.4% in experiment [3]; -57.5% in experiment [4]; 3.75% in experiment [5]; 4.6% in experiment [6].

Turning to `Cc1c2cnccc2c(C)c2c1c1ccccc1n2CCNCc1ccccc1`, the growth inhibition was 98.2% (active) in experiment [1]; 50.4% in experiment [2]; 92.7% (active) in experiment [3]; -7.75% in experiment [4]; 1.15% in experiment [5]; 66.7% in experiment [6].

Consider `Oc1ccc2c(c1)-c1ccccc1C2`, for which the growth inhibition was 38.8% in experiment [1]; 2.9% in experiment [2]; -4.5% in experiment [3]; 17.2% in experiment [4]; 37.3% in experiment [5]; 29.9% in experiment [6].

For the compound `Cc1ccc(S(=O)(=O)NCc2cccc([N+](=O)[O-])c2)cc1`, the growth inhibition in experiment [1] is 6.25%; in experiment [2], -15.8%; in experiment [3] it was -13.6%; in experiment [4], 19%; in experiment [5], 18.2%; in experiment [6], 14.8%.

On to `CCOC(=O)/C(C)=C1\N=C(c2ccccc2)OC(=NC2CCCCC2)N1C1CCCCC1`, for which the growth inhibition in experiment [1] was 9.95%; in experiment [2], -4.8%; in experiment [3], 0.3%; in experiment [4] it was 17.9%; in experiment [5] it was -4.55%; in experiment [6], 8.1%.

For the compound `COC(=O)C(=O)Cc1cccc(OC(C)=O)c1C(=O)OC`, the growth inhibition is 8.55% in experiment [1]; 6.4% in experiment [2]; 6.6% in experiment [3]; -94% in experiment [4]; 9.35% in experiment [5]; 2.6% in experiment [6].

On to `CC(=O)OCC1OC(Nc2[nH]c(=O)[nH]c(=O)c2N=O)C(OC(C)=O)C(OC(C)=O)C1OC(C)=O` (stereo unspecified), for which the growth inhibition is 5.75% in experiment [1]; 3.75% in experiment [2]; 0.95% in experiment [3]; -1.5% in experiment [4]; -1.7% in experiment [5]; -10.3% in experiment [6].
